The results in this text go back to PubChem BioAssay AID504766 (The Scripps Research Institute Molecular Screening Center, 2011).

In all, about 340,000 compounds went through this assay and about 3,400 (1%) were called active. The list comes from a sample in which actives are over-represented; it also holds similar structures and randomly drawn compounds. Unmarked numbers belong to inactive results.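 The calls were made as follows: active = inhibition above the mean over all tested compounds plus 3 SD (cut at about 4.2% in these data); inactive = the rest.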

For the assay, the target named is Nuclear receptor subfamily 0 group B member 1 (Homo sapiens) (UniProt P51843). The assay is described as follows: relief of DAX1 transcriptional repression – cell-based, HEK293, Gal4-DAX1, luciferase luminescence, primary screen (AID 504766).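 Also: 0% = DAX1-transfected cells with DMSO and 100% = empty-vector control cells with DMSO; inhibition shows as a rise in luminescence from relieved DAX1 repression.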 Conditions: HEK293 Gal4-DAX1 luciferase reporter, at 6.75 µM, active compounds read high. For orientation: In a reporter assay the amount or activity of a reporter protein is the signal.
Sequence of Nuclear receptor subfamily 0 group B member 1 (Homo sapiens) (P51843 207-470 limits assumed): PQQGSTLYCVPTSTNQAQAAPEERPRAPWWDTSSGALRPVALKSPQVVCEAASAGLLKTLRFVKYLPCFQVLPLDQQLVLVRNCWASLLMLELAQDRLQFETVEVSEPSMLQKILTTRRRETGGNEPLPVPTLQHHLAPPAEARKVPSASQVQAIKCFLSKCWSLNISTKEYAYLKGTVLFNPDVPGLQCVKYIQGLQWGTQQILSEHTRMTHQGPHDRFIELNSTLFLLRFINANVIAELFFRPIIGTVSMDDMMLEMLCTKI
Broadly, the inhibition is the change of the read-out against control, counted positive when it falls. As to `COc1ccc(NC(=S)NCC2CCN(c3ccc(OC)cc3)C2)cc1` (stereo not given), the inhibition was 0.86%.
The result for `O=C(CCN1CCCCC1)Nc1ccc(F)c(F)c1` reads 0.27%; that for `Cc1cc(C(F)(F)F)c(C#N)c(SCC(=O)NC2CC2)n1`, -0.39%; that for `CCOC(=O)C[C@H]1c2ccc(C(F)(F)F)cc2S(=O)(=O)N1c1ccccc1`, 0.49%.
The result for `O=C(Nc1ccc2oc(-c3ccccc3F)nc2c1)c1ccco1` reads 2.35%.
The result for `O=C(Nc1ccccc1F)c1ccc2c(c1)OCO2` reads 4.59% (active); that for `Cn1nc(N)c2ncc(C(Cl)(Cl)Cl)nc21`, 0.87%.
In the case of `N#CCCN(C(=O)Nc1ccc(Cl)c(Cl)c1)C1CCCCC1`, the inhibition is 1.35%.
For `Cc1cccc(C(=O)OCC(=O)Nc2sccc2C(N)=O)c1C`, the inhibition is 0.47%.
On to `CCCCOC(=O)Nc1nnc(CC(=O)NCc2ccccc2)s1`, for which the inhibition is -0.2%.
As to `COc1ccc(/C=C(/NC(=O)c2ccco2)C(=O)Nc2ccc(C(C)=O)cc2)cc1`, the inhibition is 4.81% (active).
The result for `O=S(=O)(NC1CCCC1)c1ccc(-n2cnnn2)cc1` reads 0.06%; that for `COc1ccc(C(=O)Nc2nncs2)c(OC)c1`, 5.95% (active); that for `COc1ccccc1OCC(=O)O/N=C(\N)c1ccccn1`, 2.91%.
Take `O=C(OCc1cn([C@H]2C[C@H](c3ccccc3)N(C(=O)c3cccs3)C[C@@H]2O)nn1)c1ccccc1`: the inhibition was -0.83%.
In the case of `Cc1cnc(C(=O)OCC(=O)NCCCc2ccccc2)cn1`, the inhibition is 8.25% (active).
Consider `O=C(OCc1ccccc1)N1CCC2CC1c1ccc(-c3ccc4c(c3)OCO4)cc12` (stereo not given), for which the inhibition is 0.14%.
The result for `Cc1cc2ccccc2n1CCC(=O)O` reads 6.77% (active).
The result for `Nc1ccc(S(=O)(=O)NC(=O)c2ccccc2)cc1` reads 1.24%; that for `O=S1(=O)CCN(Cc2ccccc2Cl)CC1`, 0.98%; that for `COc1ccc(S(=O)(=O)N2CCN(CC(=O)N3CCNC3=O)CC2)cc1OC`, 0.75%.
Regarding `Cc1cccc(/C(N)=N/OC(=O)c2ccccc2Cl)c1`, the inhibition is 4.97% (active).
With `Cc1cccc(NC(=O)C(C)SCc2ccccc2)c1` (stereo not given), the inhibition is -1.2%.
For `COc1ccc(-c2ccc(CN3C(CC(C)C)C(=O)N(Cc4cn(CC5CCCCC5)nn4)CCS3(=O)=O)cc2)cc1` (stereo not given), the inhibition is 1.23%.
The result for `COc1ccc(-c2nnc(-c3ccc4ccccc4c3)o2)cc1` reads 0.71%; that for `COC(=O)C1=C(C)N(C)C(C)=C(C(=O)OC)C1c1cccc(Br)c1`, -0.19%; that for `C=CCN1CCN(c2ccncc2S(=O)(=O)N2CCN(C)CC2)CC1`, 1.7%.
The result for `COc1ccc(C2Nc3ccccc3C(=O)N2c2ccc(Cl)cc2)cc1Cn1cc([N+](=O)[O-])cn1` (stereo not given) reads 4.6% (active); that for `COc1cc2[nH]c(=S)n(Cc3ccc(F)cc3)c(=O)c2cc1OC`, -0.72%.
The result for `CCOC(=O)c1cnn2c(SC)ncnc12` reads 0.53%.
As for `CC(NC(=O)C1CCC(CNc2c(N3CCOCC3)c(=O)c2=O)CC1)c1ccccc1` (stereo not given), the inhibition was 0.2%.
For `COc1ccc(NC(=O)C(C)SCc2ccccc2)cc1` (stereo not given), the inhibition was 6.52% (active).
As for `CCC(=O)NC(=Nc1nc2ccccc2s1)NC(=O)CC`, the inhibition was 6.2% (active).
The result for `CCC(C)(C)NC(=O)C(c1ccc(O)cc1)N(C(=O)Cn1nnc2ccccc21)c1ccc(NC(C)=O)cc1` (stereo not given) reads 0.14%; that for `COc1ccc(OCc2cc(C(=O)NCC3(C)COC3)no2)c(Cl)c1`, 0.65%; that for `COc1cccc(OC)c1C(=O)N1CCN(Cc2ccccc2F)CC1`, 2.65%.
The result for `Cc1ccc(NC(=O)Cn2sc3ccccc3c2=O)cc1` reads 2.09%.
`CC1(c2cccc(Br)c2)NC(=O)N(CC(=O)NCCC2=CCCCC2)C1=O` (stereo not given): the inhibition was 1.45%.
In the case of `Cc1ccc2cccc([N+](=O)[O-])c2n1`, the inhibition was 0.58%.
With `Nc1ccc(-c2nnc(-c3ccccc3)o2)cc1`, the inhibition was 4.37% (active).
The result for `COc1ccc(-n2nc(C(=O)NCC(=O)N3CCCCCC3)c3ccccc3c2=O)cc1Cl` reads -1.56%; that for `Nc1cc(C(=O)N2CCN(c3ccccc3Cl)CC2)ccc1N1CC2CC(C1)c1cccc(=O)n1C2` (stereo not given), 2.59%; that for `Oc1ccc(-c2cccc(-c3ccc(O)cc3)c2)cc1`, 2.72%.
The result for `COC(=O)N(C)C[C@@H]1OCc2cnnn2CCCC(=O)N([C@@H](C)CO)C[C@@H]1C` reads 1.06%; that for `Cn1c(=O)n(C)c2cc(C(=O)Nc3ccc(Br)cc3)ccc21`, 4.79% (active); that for `COc1cccc(/C=C2\SC(=S)N(CCCC(=O)N3CCOCC3)C2=O)c1`, -0.53%.
On to `O=C(Nc1ccc2c(c1)OCO2)c1ccc(N2C(=O)c3ccccc3C2=O)cc1`, for which the inhibition was 0.86%.
In the case of `O=C(CCC(=O)c1cccs1)Nc1nc2ccccc2s1`, the inhibition is 0.63%.
The result for `Cc1ccc(/C=N/NC(=S)NC2CCCCC2)o1` reads 4.44% (active); that for `C[C@H]1CN([C@@H](C)CO)C(=O)CCCn2cc(nn2)CO[C@@H]1CN(C)S(=O)(=O)c1ccc(-c2ccccc2)cc1`, 0%.
The result for `CCc1ccc(NC(=O)CN2C(=O)CSC2=O)cc1` reads 1.29%; that for `CC1CCN(c2ccc3c(c2)S(=O)(=O)c2cc(C(=O)O)ccc2C3=O)CC1`, -0.21%; that for `CCOc1ccc(CCNC(=O)COC(=O)c2ccc(C)c(S(=O)(=O)N3CCOCC3)c2)cc1OCC`, -0.65%.
With `Cc1[nH]n(-c2ccccc2)c(=O)c1CCOC(=O)c1ccc(C(F)(F)F)cc1`, the inhibition was 5.49% (active).
For the compound `O=C(CN1CCN(Cc2ccccc2)CC1)NC(c1ccccc1)c1ccccc1`, the inhibition was -1.74%.
The result for `N#Cc1ccccc1NC(=O)c1ccc2c(c1)OCO2` reads 2.82%; that for `COc1ccccc1N1CCN(/N=C/c2ccc(O)cc2O)CC1`, 5.15% (active).
In the case of `O=C(c1cccs1)N1C[C@H](n2cc(C3CC3)nn2)[C@@H](O)C[C@@H]1c1ccccc1`, the inhibition was 1.63%.
The result for `O=C(COC(=O)c1ccc(F)cc1)NCCCc1ccccc1` reads 1.34%; that for `CC(=O)C1C(c2ccc(Cl)cc2)c2c(n[nH]c2C)CC1(C)O` (stereo not given), 5.48% (active); that for `Cc1nonc1NC(=O)CSc1nc2ccccc2cc1C#N`, 2.09%.
The result for `O=C(NC1CCCCCCC1)c1cccs1` reads 0.85%; that for `Cc1ccc(NC(=O)c2ccco2)cc1`, 7.13% (active); that for `COc1ccc(CN2C(=O)C(CC(=O)NCCCCc3ccccc3)CC(C(=O)N3CCOCC3)=C2C)cc1` (stereo not given), -0.84%.
Take `CC(OC(=O)c1cccc(S(=O)(=O)N2CCOCC2)c1)C(=O)NCC1CCCCC1` (stereo not given): the inhibition was 0.27%.
The result for `NC(=O)c1c(NC(=O)c2ccccc2)sc2c1CCCC2` reads 4.41% (active); that for `CNC(=O)C1CN(C(=O)c2cccc(S(=O)(=O)N3CCc4ccccc43)c2)c2ccccc2O1` (stereo not given), -2.16%; that for `O=NN(CCCl)C(=O)NCCc1cccc[n+]1[O-]`, 0.77%.
The result for `Cc1ccc(OCc2nc3ccccc3n2C)cc1` reads 4.76% (active); that for `CCCCN(C(=O)CSCc1ccc(C)cc1)c1c(N)n(Cc2ccccc2)c(=O)[nH]c1=O`, 0.19%.
As for `CC1CCC2(CC1)NC(=O)N(CC(=O)NCc1ccco1)C2=O` (stereo not given), the inhibition is 3.52%.
For the compound `Cn1ncc([N+](=O)[O-])c1C(=O)Nc1cc(Cl)ccc1Cl`, the inhibition is 1.05%.
The result for `C[C@H]1CN([C@@H](C)CO)C(=O)CCCn2cc(nn2)CO[C@@H]1CN(C)S(=O)(=O)c1cccs1` reads -0.09%.
For `COc1cccc(OC)c1C(=O)Nc1ccc2c(c1)n(C)c(=O)n2C`, the inhibition was 1.46%.
For the compound `COc1ccc(NC(=O)CCC(=O)N2CCN(S(=O)(=O)c3ccc(C)cc3)CC2)c(OC)c1`, the inhibition is -2%.
The result for `COc1cccc(CSc2nc3nc(C)cc(C)n3n2)c1` reads 1.86%; that for `N#CCCN1CCN(S(=O)(=O)c2ccc(S(=O)(=O)N3CCCC3)cc2)CC1`, 2.37%.
The result for `COc1cccc(OCC(=O)NCCS(=O)(=O)N2CCN(c3ccccc3)CC2)c1` reads 0.69%.
Regarding `Cc1ccc(-c2csc(NC(=O)C3=COCCO3)n2)cc1C`, the inhibition was -1.52%.
The result for `CSC1=NN(c2ccccc2)CN(c2ccccc2)N1C` reads 0.33%.
As to `CC1CN(C(=S)Nc2ccccc2F)CC(C)O1` (stereo not given), the inhibition is -0.08%.
In the case of `CCN(CC)CCN(C(=O)c1ccc2c(c1)CCCC2)c1nc2c(OC)cccc2s1`, the inhibition is -0.58%.
For the compound `CC(=O)NC(Cc1c[nH]c2ccccc12)C(=O)O` (stereo not given), the inhibition was 9.87% (active).
`O=C(Nc1ccc2c(c1)[C@@H]1C[C@@H](CC(=O)N3CCCCC3)O[C@@H](CO)[C@@H]1O2)NC1CCCCC1`: the inhibition is 0.47%.
The result for `COc1ccc2nc(-c3ccccn3)ccc2c1` reads -0.26%.
The result for `Cc1ccc(N2CC(C(=O)Nc3ccc(S(=O)(=O)N4CCCC4)cc3)CC2=O)cc1C` (stereo not given) reads -0.34%.
The result for `CCn1c(SCC(=O)Nc2ccc3c(c2)OCCO3)nnc1C(C)C` reads 2.27%; that for `O=C1OCCC1=COCCCCOC=C1CCOC1=O`, -0.66%.
Regarding `CCN(CC)C(=O)CSc1ncnc2c1cnn2-c1ccccc1`, the inhibition is 0.89%.
The result for `CCCC(=O)N1c2ccccc2NC2=C(C(=O)CCC2)C1c1ccc(F)cc1` (stereo not given) reads -0.04%.
